In all, about 640,000 compounds went through this assay and about 9,300 (1.5%) were called active. The full list was thinned out, with actives kept by preference. Unmarked numbers belong to inactive results. Rule as the data show it: active = inhibition above about 32%; inactive = the rest.

This test is described as follows: TEAD-YAP interaction inhibition, primary screen, TEAD-YAP interaction inhibitor project, luminescence, HEK-TIYL cells (AID 1259422).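 Also: 0% = median of test compound wells and 100% = reference inhibitor wells.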 As to conditions: TEAD-Gal4/YAP UAS-luciferase luminescence, at 9.12 µM, hits give high values.
In general, inhibition refers to the relative decrease from the control value, in per cent. Regarding `Cc1ccc(OCC(=O)Nc2nc(-c3ccccc3)cs2)c(Br)c1`, the inhibition was 5.91%.

In the case of `CCOC(=O)C1(CCOc2ccccc2)CCN(Cc2cnn(C(C)C)c2)CC1`, the inhibition was 10.3%.

Turning to `O=C(Nc1cccc(O)c1)c1ccc(-c2ccccc2)cc1`, the inhibition is 83.8% (active).

As to `Cc1ccc(-c2nn3cc(-c4ccccc4)c4c3n2CCCC4)cc1`, the inhibition was -4.85%.

As to `N=C1S/C(=C/c2ccc(-c3cc(Cl)ccc3[N+](=O)[O-])o2)C(=O)N1c1nonc1N`, the inhibition was 5.95%.

`CCC(=O)Oc1ccc(OC)cc1C1Oc2nc(SC)nnc2-c2ccccc2N1C(=O)CC` (stereo not given): the inhibition is -5.21%.

Take `CCC1CN(Cc2cn(CC)nc2C)Cc2cc(OC)ccc2O1` (stereo not given): the inhibition is 4.73%.

On to `COCCNC(=O)c1ccc(Sc2ccc(OC)cc2)c([N+](=O)[O-])c1`, for which the inhibition was -17%.

As for `Cc1cccc(NC(=O)CC(C)(C)C)n1`, the inhibition is -13.5%.

Turning to `CN1CCN(c2ncnc3c2c(-c2ccccc2)cn3-c2ccccc2)CC1`, the inhibition is 4.3%.

With `CCOc1ccc(Cl)cc1S(N)(=O)=O`, the inhibition is -4.54%.

Turning to `COc1ccccc1N1CCN(C(=O)c2n[nH]c(=O)c3ccccc23)CC1`, the inhibition is 59% (active).

As to `COC(=O)CSc1nnc(-c2cccc(OC)c2)n1C`, the inhibition is 8.2%.

`Cc1cc(C(=O)N(Cc2ccccc2)C(C)C2CC2)c(Cl)cc1Cl` (stereo not given): the inhibition was -10.9%.

With `O=C(CSCC(=O)N1CCCC1)Nc1nc(-c2ccc(Cl)s2)cs1`, the inhibition is -0.25%.

As to `CC1(C)CC(=O)c2cc3c(N)c(C(=O)Nc4ccccc4Cl)sc3nc2C1`, the inhibition is -21.4%.

As for `CCN(CC)S(=O)(=O)c1ccc(N2CCc3ccccc32)c([N+](=O)[O-])c1`, the inhibition was -8.71%.

Turning to `C/C(=N\NC(=O)c1nnn(-c2nonc2N)c1C)c1ccc(Cl)c(Cl)c1`, the inhibition is -6.68%.

Turning to `Clc1ccccc1-c1cnn2c(N3CCOCC3)ccnc12`, the inhibition is 16.7%.

As to `O=C(NCCc1ccc(O)cc1)c1csc(Nc2ccc3ncccc3c2)n1`, the inhibition is -1.97%.

In the case of `COc1ccc(-c2cn3ccc(C)cc3n2)cc1F`, the inhibition was 78.7% (active).

Take `CCOC(=O)c1ccc(NC(=O)CSc2nnnn2-c2ccc([N+](=O)[O-])cc2)cc1`: the inhibition is -1.87%.

Take `N=C1c2ccccc2CN1NC(=O)c1ccccc1-n1cccc1`: the inhibition was 11.5%.

Turning to `OCCNC1CCCc2c1[nH]c1ccc(-c3ccccc3)cc21` (stereo not given), the inhibition was -12.6%.

Consider `O=C(c1cc(-c2ccncc2)nc2ccccc12)N1CCN(c2ccccc2)CC1`, for which the inhibition is 57% (active).

Take `COc1ccc(CCNc2ncnc3nc(Nc4ccc(N5CCOCC5)cc4)[nH]c23)cc1`: the inhibition was 20.2%.

As to `CC(C)n1cnc2c(NC3CCN(Cc4ccccc4)CC3)nc(-c3ccc(N4CCOCC4)nc3)nc21`, the inhibition is 36.3% (active).

With `CC(C#N)OC(=O)c1ccc(N2CC(O)=C(c3nc4ccccc4s3)C2=N)cc1` (stereo not given), the inhibition is 5.73%.

For the compound `c1ccc(-n2cnc(-c3ccnc(Nc4ccc(N5CCOCC5)cc4)c3)n2)cc1`, the inhibition is -7.29%.

For `CCCNC1=C(c2ccc(OC)cc2)C(=O)c2ccccc21`, the inhibition is -14.6%.

With `Cc1ccc(OCc2nc3ccccc3n2CC(=O)Nc2cc(C)on2)cc1`, the inhibition is -69.6%.

For the compound `CCc1ccc(NC(=O)c2ncn[nH]2)cc1`, the inhibition is 47.9% (active).

With `COc1ccc(S(=O)(=O)N2CCCc3ccccc32)cc1Cl`, the inhibition was 36.9% (active).

Turning to `O=c1oc2ccccc2cc1-c1nnc(-c2ccccc2)o1`, the inhibition is -51.9%.

For the compound `N#CC1=C(N)Oc2ccc3ccccc3c2C1c1ccc(F)cc1` (stereo not given), the inhibition was -0.56%.

`Cn1cc(-c2nc(Nc3ccc(-n4cnc(N5CCC(O)CC5)n4)cc3)ncc2Br)cn1`: the inhibition is 85.4% (active).

Regarding `COc1ccccc1NC(=O)c1oc2cccnc2c1NC(=O)c1ccc(Cl)cc1`, the inhibition was -6.82%.

Take `O=S(=O)(/C=C/c1ccccc1)N1CCN(CC(O)COCc2ccccc2)CC1` (stereo not given): the inhibition was 1.15%.

As for `COc1ccccc1NC(=O)CSc1n[nH]c(C)n1`, the inhibition was 5.98%.

For `CCOC(=O)c1ccc(NC(=O)N2CCN(c3nc(-c4ccccc4)cs3)CC2)cc1`, the inhibition is -7.79%.

With `C/C(=N/NC(=O)c1ccccn1)c1ccccc1`, the inhibition is 14.7%.

Regarding `CC(=O)NC(c1cccs1)c1cc(Cl)c2cccnc2c1O` (stereo not given), the inhibition was 80.8% (active).

As to `COc1cc(Nc2nc(Nc3cc(OC)c(OC)c(OC)c3)c3[nH]cnc3n2)cc(OC)c1OC`, the inhibition was 8.81%.

Regarding `CCN(CC)C(=O)C1CCCN(c2ncnc3c2c(-c2ccccc2)cn3-c2cccc(Cl)c2)C1` (stereo not given), the inhibition is -12.8%.

For the compound `O=C(NCCc1ccccc1)c1cc(Sc2ccccc2Cl)nc2ccccc12`, the inhibition was -11.2%.

Take `CCOC(=O)c1nnn(CC(=O)Nc2cccc(C)c2)c1C(=O)OCC`: the inhibition is -6.24%.

As to `COc1ccc(C(=O)/C=C/Nc2ccccn2)cc1`, the inhibition was 53.5% (active).

On to `O=C(CSc1nnc(NC(=O)C2CCC2)s1)NCc1cccs1`, for which the inhibition is 5.18%.

Regarding `CC[n+]1c(/C=C/c2ccc(N(C)C)cc2)oc2ccccc21`, the inhibition is 1.32%.

For `CC(C)(C#N)OC(=O)Nc1cccc(Cl)c1`, the inhibition is -3.72%.

As to `CC1CCc2sc(NC(=O)Cc3cccc4ccccc34)c(C#N)c2C1` (stereo not given), the inhibition is 2.89%.

For `CCCn1c(=N)c(C(=O)OCC)cc2c(=O)n3cc(C)ccc3nc21`, the inhibition was 1.52%.

As for `O=C(COC(=O)CSCc1c[nH]c(=O)[nH]c1=O)Nc1nc(-c2ccccc2)cs1`, the inhibition is -38%.

For the compound `C=CCn1c(SCC(=O)c2ccc(OC)c(C)c2)nnc1-c1ccncc1`, the inhibition was 4.75%.

Consider `COc1ccc(S(=O)(=O)N2CCc3ccccc3C2)cc1Cl`, for which the inhibition was 14.1%.

For `Fc1ccc(CSc2nc(NCc3ccccc3)c3ccccc3n2)cc1`, the inhibition was -9.53%.

In the case of `O=C(N/N=C/c1ccc(Cl)cc1)c1ccccc1F`, the inhibition is -4.81%.

Take `Cc1cccc(N2C(N)=C(C#N)C(c3ccc(F)cc3)C3=C2CC(C)(C)CC3=O)c1` (stereo not given): the inhibition is -0.79%.

With `Cc1cccc(C)c1NS(=O)(=O)c1ccc2c(c1)oc(=O)n2C`, the inhibition was -6.37%.

`CC(=O)c1c(C)oc2c1cc(NS(=O)(=O)c1cccc3cccnc13)c1ccccc12`: the inhibition is -0.78%.

Regarding `COc1cc2nc(CN3CCN(c4ccccc4OC)CC3)[nH]c(=O)c2cc1OC`, the inhibition was 63.6% (active).

For `CCCCC(CC)CNS(=O)(=O)c1ccc2c(c1)n(C)c(=O)c(=O)n2C` (stereo not given), the inhibition was -13.6%.

As to `CC(C)n1c(Nc2ccc(N3CCOCC3)cc2)nc2c(NCCc3ccc(O)cc3)ncnc21`, the inhibition is 12.6%.

For `O=C1CC(=O)Nc2cc(S(=O)(=O)N3CCCc4ccccc43)ccc2N1`, the inhibition is 5.24%.

With `Cc1cc(C)c(OCCn2c(-c3ccc(Cl)cc3)nc3ccccc3c2=O)c(C)c1`, the inhibition was -10.6%.

Consider `COc1ccc(C(=O)Nc2nc(C)cs2)c(OC)n1`, for which the inhibition is 89.4% (active).

Take `CC(=O)C1=C(c2ccc(C(C)(C)C)cc2)N(C(C)=O)n2cnnc2S1`: the inhibition is 84% (active).

`CC(=O)C1=C(O)C(=O)N(c2ccc(C(=O)O)c(O)c2)C1c1ccccc1` (stereo not given): the inhibition was 1.91%.

Take `C[C@@H]1CN(C(=O)C2CC23CCN(Cc2coc4ccccc4c2=O)CC3)C[C@H](C)O1` (stereo not given in full): the inhibition is -6.72%.

With `Cc1c(Cl)cccc1NC(=O)NNC(=O)C(N)=O`, the inhibition is 17%.

With `COc1ccc(NC(=O)c2ccco2)cc1NC(=O)c1ccc(-c2ccccc2[N+](=O)[O-])o1`, the inhibition was 34.4% (active).

Turning to `OCC1CCCN1c1nc(NC2CC2)c2ncn(-c3ccccc3)c2n1` (stereo not given), the inhibition is -46.6%.

For the compound `Cc1ccc(CN(C)Cc2c(C(=O)N3CCN(C4CCCCC4)CC3)nc3ccccn23)o1`, the inhibition was -4.7%.

On to `CN(C(=O)n1nnc2ccccc21)c1ccccc1`, for which the inhibition is 44.2% (active).

As to `Ic1ccc2ncnc(NCC3CCCO3)c2c1` (stereo not given), the inhibition was 25.4%.

For the compound `CCOC(=O)c1ccc(NC(=O)c2ccc(C#N)cc2F)cc1`, the inhibition was -1.23%.

Take `COc1ccccc1NC(=O)C(=O)NCc1ccc(Cl)cc1`: the inhibition was 1.06%.

Consider `CCOC(=O)Nc1cc(=O)c2cc(C)ccc2o1`, for which the inhibition is 41.8% (active).

As to `CC1(C2CCN(C(=O)c3ccc(N4CCCCC4)cc3)CC2)NC(=O)NC1=O` (stereo not given), the inhibition is -7.9%.

For the compound `O=C(N/N=C/c1ccc2c(c1)OCO2)c1cc(O)c(O)c(O)c1`, the inhibition is 9.47%.

`COC(=O)C1=C(C)N=c2s/c(=C/c3ccc(N(C)C)cc3)c(=O)n2C1c1ccccc1Cl` (stereo not given): the inhibition is -14.2%.

Turning to `c1cc(N2CCOCC2)n2ncc(-c3ccc4[nH]ccc4c3)c2n1`, the inhibition was 96.6% (active).

For the compound `COc1cccc(C(=O)NC(c2cccc([N+](=O)[O-])c2)c2cc(Cl)c3cccnc3c2O)c1` (stereo not given), the inhibition is 7.94%.

Consider `COc1ccc(Cl)cc1C(=O)N1CCN(c2cccc(Cl)c2)CC1`, for which the inhibition was 64% (active).

On to `COc1ccc(/C=C2\Oc3cc(OC(=O)C4CC4)cc(C)c3C2=O)c(OC)c1OC`, for which the inhibition was -17.3%.

Turning to `Cc1ccc(Nc2nc3nonc3nc2Nc2ccccc2F)cc1`, the inhibition was 69.4% (active).

Take `COc1ccc(Cn2nnc(C(=O)Nc3cccc(Cl)c3)c2N)cc1`: the inhibition was -9.56%.

For the compound `CC1CC(=O)Nc2ccccc2N1C(=O)Cc1ccc(Cl)cc1` (stereo not given), the inhibition was -16.4%.

Consider `CCn1cc(C(=O)OCc2c(F)cccc2Cl)c(=O)c2ccc(C)nc21`, for which the inhibition is -3.49%.

As for `COc1ccc(-c2cc(C(=O)Nc3sc(C)c(C)c3C#N)c3ccccc3n2)cc1OC`, the inhibition was -0.22%.

Source of the values: PubChem BioAssay AID1259422 (The Scripps Research Institute Molecular Screening Center, 2018).
